Results filed as inconclusive are left out. Entries that show only a call come without a potency. Calls of active or inactive are those of the source. Calls follow the shape of the dose curve; as a rule, active = well fitted inhibition curve with a large enough effect; inconclusive = small, poorly fitted or top-dose-only effect; inactive = flat fitted curve, though single readings scatter. Where a SMILES comes first, the peptide text is derived from it. [ ]: non-standard residue; d: D form. PhLac = O=C(O)[CH](O)Cc1ccccc1; NMeV = CN[CH](C(=O)O)C(C)C

Calcium and integrin-binding protein 1 (Homo sapiens), sequence (Q99828 whole entry, looked up): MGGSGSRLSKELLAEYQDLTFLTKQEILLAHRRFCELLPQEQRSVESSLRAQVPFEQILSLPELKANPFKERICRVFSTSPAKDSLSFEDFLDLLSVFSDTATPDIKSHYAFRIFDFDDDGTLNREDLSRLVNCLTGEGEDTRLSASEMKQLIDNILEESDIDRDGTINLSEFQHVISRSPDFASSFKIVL

In this test the target is Calcium and integrin-binding protein 1 (Homo sapiens) (UniProt Q99828). Description: Primary qHTS for Identification of Calcium Integrin Binding Protein 1 (CIB1) Competitor (AID 1508620).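 Also: GST tagged CIB1 binding a fluorescein labelled alphaIIb integrin peptide tracer; top concentration of the series differs between compounds.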 As to conditions: CIB1-GST / FITC-alphaIIb peptide fluorescence polarization; series mostly up to 57.7 µM. An outline of the steps:
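CIB1-GST (1 uM final) and compound incubated 15 min at room temperature before adding FITC-alphaIIb peptide tracer (100 nM final). Competition for binding read by fluorescence polarization (ex 480, em 540) after another 15 min at room temperature.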
Regarding `Cc1nn(C)c(COc2ccc(N3CCN(S(=O)(=O)N(C)C)CC3)cc2)c1-c1cccc2c(CCCOc3cccc4ccccc34)c(C(=O)O)n(CCN3CCOCC3)c12`, the Potency result is “inactive”. `C[C@@]12C[C@]3(O)O[C@H](O1)[C@]1(COC(=O)c4ccccc4)[C@H]3C[C@@]12O[C@@H]1O[C@H](COC(=O)c2ccccc2)[C@@H](O)[C@H](O)[C@H]1O`: the Potency entry is “inactive”. To `CC(C)[C@H]1CCC(CO)=C[C@@H]1/C=C(\CO)C(=O)O` belongs “inactive”; to `CC(=O)OCC1=C[C@H](O)[C@@H]2C(C(=O)O)=CO[C@@H](O[C@@H]3O[C@H](CO)[C@@H](O)[C@H](O)[C@H]3O)[C@H]12`, “inactive”. To `NC(=O)c1cccc(-c2cc(O)cc(OC(=O)NC3CCCCC3)c2)c1` belongs “inactive”. As for `COC(=O)[C@]12C(=O)C(C)=C(O)[C@@]1(C)C(C)=CC1[C@@]34CC[C@@H](OC(C)=O)C(C)(C)C3[C@H](C[C@]12C)OC4=O` (some centres not stated), the Potency result is “inactive”.

As to `CC(C)NC[C@H](O)COc1ccc(CCOCC2CC2)cc1`, the Potency entry was “inactive”. On to `CC1(C)CC2C(O)C3=C(CC(C)(O)C2C1)C(=O)OC3O` (configuration not stated), for which the Potency entry is “inactive”. On to `CC1NC(=O)CNC(=O)C(C(C)C)NC(=O)C2CCCN2C(=O)C(C(C)C)NC(=O)C(Cc2c[nH]c3ccccc23)NC1=O` (configuration not stated) (cyclo(GAWVPV); configuration not given here), for which the Potency result was “inactive”.

In the case of `CC(C)C(C(=O)N1CCCC1C(=O)O)N(C)C(=O)C(O)Cc1ccccc1` (configuration not stated) (H-[PhLac]-[NMeV]-Pro-OH; configuration not given here), the Potency entry is “inactive”. Consider `C(#Cc1cccc(CN2CCOCC2)c1)CCN1CCCCC1`, for which the Potency result was “inactive”. In the case of `O=C(c1ccc(NS(=O)(=O)c2cccc3cccnc23)cc1)N1CCN(CC2CC2)CC1`, the Potency entry was “inactive”. Consider `C=CC1(C)CC2=CCC3C(C)(C(=O)O)CCCC3(C)C2CC1OC(C)=O` (configuration not stated), for which the Potency entry is “inactive”. As for `CC1CCC23COC(=O)C2=CC(O)CC3C1(C)CCC1=CC(=O)OC1O` (configuration not stated), the Potency result was “inactive”. Regarding `CC1=CCC2C(C)(CO)CCCC2(CO)C1CO` (configuration not stated), the Potency result was “inactive”. Turning to `CC1=CC[C@]2(C(=O)O[C@@H]3O[C@H](CO[C@@H]4O[C@H](CO)[C@@H](O[C@@H]5O[C@@H](C)[C@H](O)[C@@H](O)[C@H]5O)[C@H](O)[C@H]4O)[C@@H](O)[C@H](O)[C@H]3O)CC[C@]3(C)C(CCC4[C@@]5(C)C[C@@H](O)[C@H](O)[C@@](C)(CO)C5CC[C@]43C)C2C1C` (some centres not stated), the Potency result is “inactive”.

In the case of `CC1(C)O[C@@]2(C)CC[C@@H]1C[C@@H]2OC1OC(CO)C(O)C(O)C1O` (some centres not stated), the Potency result is “inactive”.

For the compound `CC(C)Nc1cc(-c2c[nH]c(C(=O)N[C@H](CO)c3cccc(Cl)c3)c2)c(Cl)cn1`, the Potency entry is “inactive”.

Regarding `C=CCc1ccc(O[C@@H]2O[C@H](CO[C@@H]3O[C@@H](C)[C@H](O)[C@@H](O)[C@H]3O)[C@@H](O)[C@H](O)[C@H]2O)cc1`, the Potency result is “inactive”. Take `C=C1C[C@]23C[C@H]1CC[C@H]2[C@@]12C=C[C@H](O)[C@@](C)(C(=O)O1)[C@H]2[C@@H]3C(=O)O`: the Potency result was “inactive”.

Regarding `CC1=CC(=O)CC(C)(C)C1CCC(C)OC1OC(COC(=O)c2cc(O)c(O)c(O)c2)C(O)C(O)C1O` (configuration not stated), the Potency entry is “inactive”. On to `C=C1CC2C3(C)C(O)CC(=O)C(C)(C)C3C(OC(C)=O)C(OC(C)=O)C2(C)C2C(=O)OC(C)(C(=O)OC)C(=O)C12C` (configuration not stated), for which the Potency entry was “inactive”. For `CC(C)C1=CCC(C)(O)C(OC2OC(CO)C(O)C(O)C2O)C1` (configuration not stated), the Potency result is “inactive”.

As for `CCC1CC2C(C)=CC3CCCCC3C2(C)C2(OC(=O)C(C)(O)OC2=O)O1` (configuration not stated), the Potency result is “inactive”. `CCOc1ccc(C(Nc2ccccn2)c2ccc3ccc(C)nc3c2O)cc1C` (configuration not stated): the Potency entry was “inactive”. In the case of `CC(C)(C)NCC(O)COc1cccc2c1CCCC2=O` (configuration not stated), the Potency result was “inactive”. On to `COc1ccc([C@@H]2N[C@H](C(=O)O)Cc3c2[nH]c2ccccc32)cc1CN1CCN(c2ccccc2F)CC1`, for which the Potency entry is “inactive”.

Turning to `CC(CCC1C(C(=O)O)=CC(=O)CC1(C)C)O[C@@H]1O[C@H](CO)[C@@H](O)[C@H](O)[C@H]1O` (some centres not stated), the Potency entry is “inactive”. Regarding `CC(=O)OC1C(O)C(C)=C(CCC(C)CC(=O)O)C2(C)CCCC(C)(C)C12` (configuration not stated), the Potency result was “inactive”. On to `CN1C(=O)N[C@@H](Cc2c[nH]c3c(Cl)cccc23)C1=O`, for which the Potency entry is “inactive”. Consider `CC(=O)NCCCCn1c2c(c3ccccc31)C(=O)NCC2`, for which the Potency result is “inactive”.

In the case of `CC(CCC1(O)OC2CC3C4CCC5CC(O[C@@H]6O[C@H](CO)[C@@H](O)[C@H](O)[C@H]6O[C@@H]6OC[C@@H](O)[C@H](O)[C@H]6O)C(O)CC5(C)C4CCC3(C)C2C1C)CO[C@@H]1O[C@H](CO)[C@@H](O)[C@H](O)[C@H]1O` (some centres not stated), the Potency result was “inactive”.

The values above are taken from PubChem BioAssay (NCATS).
